Data on 16 compounds can be found in PubChem BioAssay (NCATS).

Assay [1] can be described thus: qHTS of pediatric cancer cell lines to identify multiple opportunities for drug repurposing: Primary screen for BT-37 cells (AID 1347094). Note: potency is the fitted concentration of half-maximal effect. The method in brief:
(§1)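 Cells plated at 500-1,000/well in growth medium, compounds added after 5 h. MIPE tested at 11 points (from 0.78 nM), NPC at 8 points (from 0.59 nM). CellTiter-Glo luminescence after 48 h; concentration-response curves from primary screen.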
In general terms: In qHTS, concentration-response curves come from the screen itself.

Assay [2] is described as follows: qHTS of pediatric cancer cell lines to identify multiple opportunities for drug repurposing: Primary screen for NB-EBc1 cells (AID 1347095). Note: potency is the fitted concentration of half-maximal effect. An outline of the steps: as §1
Assay [3] can be described thus: qHTS of pediatric cancer cell lines to identify multiple opportunities for drug repurposing: Primary screen for U-2 OS cells (AID 1347096). Note: nearly all actives have a fitted effect of over 50% in size. The method in brief:
(§2)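 Cells (500-1,000/well) rested 5 h, then received compounds for 48 h; metabolically active cells were measured by CellTiter-Glo luminescence. Final concentrations spanned up to 46 µM (MIPE, 11-point) or 0.59 nM-46 µM (NPC, 8-point) in primary screens, 11-point in follow-ups.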

The nature of assay [4]: qHTS of pediatric cancer cell lines to identify multiple opportunities for drug repurposing: Primary screen for Saos-2 cells (AID 1347097). Note: nearly all actives have a fitted effect of over 40% in size. Note: potency is the fitted concentration of half-maximal effect. An outline of the steps:
as §1

A short description of assay [5]: qHTS of pediatric cancer cell lines to identify multiple opportunities for drug repurposing: Primary screen for SK-N-SH cells (AID 1347098). Note: nearly all actives have a fitted effect of over 65% in size. Note: potency is the fitted concentration of half-maximal effect. The method in brief:
as §2

Assay [6] can be described thus: qHTS of pediatric cancer cell lines to identify multiple opportunities for drug repurposing: Primary screen for LAN-5 cells (AID 1347100). Note: potency is the fitted concentration of half-maximal effect. An outline of the steps: as §2
A short description of assay [7]: qHTS of pediatric cancer cell lines to identify multiple opportunities for drug repurposing: Primary screen for BT-12 cells (AID 1347101). Note: nearly all actives have a fitted effect of over 25% in size. Note: potency is the fitted concentration of half-maximal effect. The method in brief: as §2
The nature of assay [8]: qHTS of pediatric cancer cell lines to identify multiple opportunities for drug repurposing: Primary screen for Rh18 cells (AID 1347102). Note: nearly all actives have a fitted effect of over 65% in size. Note: potency is the fitted concentration of half-maximal effect. The method in brief: as §2
The nature of assay [9]: qHTS of pediatric cancer cell lines to identify multiple opportunities for drug repurposing: Primary screen for OHS-50 cells (AID 1347103). Note: nearly all actives have a fitted effect of over 40% in size. Note: potency is the fitted concentration of half-maximal effect. The method in brief: as §2
The nature of assay [10]: qHTS of pediatric cancer cell lines to identify multiple opportunities for drug repurposing: Primary screen for RD cells (AID 1347104). Note: nearly all actives have a fitted effect of over 55% in size. Note: potency is the fitted concentration of half-maximal effect. The method in brief:
as §1

Assay [11] can be described thus: qHTS of pediatric cancer cell lines to identify multiple opportunities for drug repurposing: Primary screen for control Hh wild type fibroblast cells (AID 1347106). Note: nearly all actives have a fitted effect of over 55% in size. Note: potency is the fitted concentration of half-maximal effect. The method in brief: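 Cells (500-1,000/well) in growth media were settled 5 h at 37 degrees C, then given compounds for 48 h. Viability was read as CellTiter-Glo luminescence. Primary runs used MIPE at 11 points (0.78 nM-46 µM) and NPC at 8 points (0.59 nM-46 µM); follow-ups used 11 points.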

A short description of assay [12]: qHTS of pediatric cancer cell lines to identify multiple opportunities for drug repurposing: Primary screen for Rh30 cells (AID 1347107). Note: series mostly up to about 46 µM; nearly all actives have a fitted effect of over 75% in size. An outline of the steps: as §2
Assay [13] is described as follows: qHTS of pediatric cancer cell lines to identify multiple opportunities for drug repurposing: Primary screen for Rh41 cells (AID 1347108). Note: nearly all actives have a fitted effect of over 70% in size. Note: potency is the fitted concentration of half-maximal effect. The method in brief: as §1
Assay [14] in a line: qHTS of pediatric cancer cell lines to identify multiple opportunities for drug repurposing: Primary screen for NB1643 cells (AID 1347099). Note: nearly all actives have a fitted effect of over 50% in size. Note: potency is the fitted concentration of half-maximal effect. The method in brief:
as §1

The nature of assay [15]: qHTS of pediatric cancer cell lines to identify multiple opportunities for drug repurposing: Primary screen for MG 63 (6-TG R) cells (AID 1347105). Note: nearly all actives have a fitted effect of over 50% in size. Note: potency is the fitted concentration of half-maximal effect. The method in brief:
as §1

Assay [16] is described as follows: qHTS of pediatric cancer cell lines to identify multiple opportunities for drug repurposing: Confirmatory screen for NB1643 cells (AID 1347109). Note: potency is the fitted concentration of half-maximal effect; nearly all actives have a fitted effect of over 45% in size. The method in brief: as §2
Assay [17] in a line: qHTS of pediatric cancer cell lines to identify multiple opportunities for drug repurposing: Confirmatory screen for A673 cells (AID 1347110).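 Note: cells exposed to compound for 48 h before the viability read; nearly all actives have a fitted effect of over 65% in size.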 Note: potency is the fitted concentration of half-maximal effect. The method in brief: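 Forty-eight-hour viability assay. Follow-up compounds ran at 11-point dilutions; positive control bortezomib at 2.3 uM final, neutral control DMSO.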
A short description of assay [18]: qHTS of pediatric cancer cell lines to identify multiple opportunities for drug repurposing: Confirmatory screen for SK-N-MC cells (AID 1347111).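 Note: potency is the fitted concentration of half-maximal effect; cells exposed to compound for 48 h before the readout; nearly all actives have a fitted effect of over 70% in size.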 An outline of the steps: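 Seed 500-1,000 cells/well; rest 5 h at 37 degrees C. Pin-transfer compounds, 11-point titration. Incubate 48 h. Add CellTiter-Glo, 15 min RT, read luminescence.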
Assay [19] in a line: qHTS of pediatric cancer cell lines to identify multiple opportunities for drug repurposing: Confirmatory screen for BT-12 cells (AID 1347112). Note: potency is the fitted concentration of half-maximal effect; nearly all actives have a fitted effect of over 55% in size. An outline of the steps:
as §2

The nature of assay [20]: qHTS of pediatric cancer cell lines to identify multiple opportunities for drug repurposing: Confirmatory screen for LAN-5 cells (AID 1347113). Note: potency is the fitted concentration of half-maximal effect; nearly all actives have a fitted effect of over 65% in size. An outline of the steps: as §2

Values joined by “and” are separate entries in the source; they are usually repeats but may differ in a detail not shown here. Identical values can stand only once. Inconclusive results are not listed. Active and inactive are the calls of the source. Calls come from the whole dose curve; as a rule, active = well fitted curve in the direction sought with a large enough effect; inconclusive = small, poorly fitted or top-dose-only effect, or another doubt; inactive = no such curve, though single readings can be large; an effect the other way counts as inactive or inconclusive.

For the compound `O=C1CC[C@@]2(O)[C@H]3Cc4ccc(O)c5c4[C@@]2(CCN3CC2CC2)[C@H]1O5`, the Potency result in [1], in assay [2], in assay [3], in [4], in assay [5] and in assay [6] was “inactive” each time. The Potency entry in assay [7], in [8], in assay [9], in [10], in assay [11] and in [12] was “inactive” throughout. Also, the Potency entry in [13] was “inactive”.

Regarding `CCN(CC)C(=O)N[C@@H]1C=C2c3cccc4[nH]cc(c34)C[C@@H]2N(C)C1`, the Potency result in assay [1], in assay [2], in assay [3], in assay [4], in [5] and in assay [14] was “inactive” throughout. Moreover, the Potency entry in [6], in assay [7], in assay [8], in assay [9], in assay [10] and in [15] was “inactive” throughout. Besides, the Potency result in assay [11], in assay [12] and in [13] was “inactive” in each case.

As for `CC(C)(N)Cc1ccc(Cl)cc1`, the Potency result in assay [1], in assay [2], in assay [3], in assay [4], in [5] and in assay [14] was “inactive” each time. The Potency entry in [6], in assay [7], in assay [8], in assay [10], in [15] and in [11] was “inactive” in each case. Also, the Potency entry in assay [12] and in assay [13] was “inactive” each time.

Regarding `CNCC(O)c1ccc(O)cc1` (stereo not drawn), the Potency result in [1], in assay [2], in assay [3], in [4], in [5] and in assay [14] was “inactive” each time. In addition, the Potency entry in assay [6], in [7], in assay [8], in [9], in assay [10] and in [11] was “inactive” each time. The Potency entry in assay [12] and in assay [13] was “inactive” in each case.

`C#CCOC(C(=O)OCCN(C)C)(c1ccccc1)c1ccccc1`: the Potency result in assay [1], in assay [2], in assay [4], in [5], in assay [14] and in [6] was “inactive” throughout. Moreover, the Potency entry in [7], in assay [8], in assay [9], in assay [10], in [15] and in assay [11] was “inactive” throughout. Also, the Potency entry in [12] and in assay [13] was “inactive” each time.

Regarding `COc1ccccc1N1CCNCC1`, the Potency entry in assay [1], in assay [2], in [4], in assay [5], in [14] and in [6] was “inactive” each time. The Potency result in [7], in assay [8], in assay [9], in assay [10], in [15] and in assay [11] was “inactive” in each case. In addition, the Potency result in assay [12] and in assay [13] was “inactive” in each case.

As for `N[C@@H]1C[C@H]1c1ccccc1`, the Potency result in assay [1], in assay [2], in assay [3], in assay [5], in assay [14] and in assay [6] was “inactive” throughout. For the same compound, the Potency entry in [7], in [8], in assay [9], in [10], in assay [15] and in assay [11] was “inactive” throughout. In addition, the Potency entry in assay [12] and in assay [13] was “inactive” in each case.

On to `Cc1sc2c(c1C)C(c1ccc(Cl)cc1)=N[C@@H](CC(=O)OC(C)(C)C)c1nnc(C)n1-2`, for which the Potency was 1.37 µM (active) in assay [1]; 4.18 µM (active) in assay [2]; 1.48 µM (active) in [4]; 2.41 µM (active) in assay [5]; 5.9 µM (active) in assay [14]; 590 nM (active) in assay [6]. For the same compound, the Potency is 935 nM (active) in assay [8]; 344 nM (active) in assay [9]; 590 nM (active) in assay [10]; 743 nM (active) in assay [13]; 1.31 µM (active) in assay [16]. Besides, the Potency entry in assay [17] was “inactive”.

In the case of `Cc1ncc(CNC(=O)N(CCCl)N=O)c(N)n1`, the Potency entry in assay [1], in assay [2], in [4], in assay [5], in assay [14] and in assay [6] was “inactive” each time. The Potency entry in assay [7], in assay [8], in assay [9], in [10], in [11] and in [12] was “inactive” each time. Further, in assay [13], the Potency entry was “inactive”.

In the case of `O=C(NC(O)C(Cl)(Cl)Cl)NC(O)C(Cl)(Cl)Cl` (stereo not drawn), the Potency entry in assay [1], in assay [2], in assay [3], in assay [4], in assay [14] and in assay [6] was “inactive” throughout. The Potency entry in [7], in [8], in assay [9], in [10], in [11] and in assay [12] was “inactive” each time. Also, the Potency entry in assay [13] was “inactive”.

On to `CCN(CC)CCOC(=O)C(O)(c1ccccc1)c1ccccc1`, for which the Potency result in assay [1], in assay [2], in assay [4], in assay [5], in assay [14] and in assay [6] was “inactive” in each case. The Potency result in [7], in assay [8], in [9], in assay [10], in [11] and in assay [12] was “inactive” each time. Further, the Potency result in [13] is “inactive”.

Take `C=CCN1CC[C@]23c4c5ccc(O)c4O[C@H]2C(=O)CC[C@@]3(O)[C@H]1C5`: the Potency entry in assay [1], in assay [2], in assay [4], in assay [5], in [14] and in [6] was “inactive” each time. Also, the Potency result in [7], in assay [8], in assay [9], in assay [10], in assay [11] and in assay [12] was “inactive” throughout. In addition, in [13], the Potency result is “inactive”.

As for `NCCc1cc(O)c(O)cc1O`, the Potency entry in [1], in assay [2], in assay [4], in assay [5], in assay [14] and in assay [6] was “inactive” in each case. Moreover, the Potency result in assay [7], in [8], in assay [10], in [15], in [11] and in assay [12] was “inactive” throughout. The Potency result in assay [13] was “inactive”.

For the compound `C[C@@H]1O[C@@H](O[C@H]2C[C@@H](O)[C@]3(CO)[C@H]4[C@H](O)C[C@]5(C)[C@@H](C6=CC(=O)OC6)CC[C@]5(O)[C@@H]4CC[C@]3(O)C2)[C@H](O)[C@H](O)[C@H]1O`, the Potency in assay [1] was 15.3 nM (active) and 49 nM (active); in assay [2] it was 74.3 nM (active) and 266 nM (active); in assay [4] it was 59 nM (active) and 75 nM (active); in assay [5], 152 nM (active) and 344 nM (active); in assay [14] it was 187 nM (active) and 299 nM (active); in assay [6] it was 46.9 nM (active) and 211 nM (active). In addition, the Potency in [7] was 27.3 nM (active) and 61.7 nM (active); in assay [9], 19.3 nM (active) and 49 nM (active); in assay [10], 14.8 nM (active) and 33.5 nM (active); in assay [15], 14.8 nM (active) and 33.5 nM (active); in [11], 14.8 nM (active); in [16] it was 369 nM (active) and 585 nM (active). Besides, the Potency was 329 nM (active) and 282 nM (active) in [17]; 131 nM (active) and 293 nM (active) in [18]; 131 nM (active) and 147 nM (active) in assay [19]; 329 nM (active) and 414 nM (active) in assay [20]. In assay [12], the Potency result was “inactive”.

With `CCCN1CCC[C@@H]2Cc3[nH]ncc3C[C@H]21`, the Potency result in [1], in assay [2], in assay [3], in [5], in [14] and in assay [6] was “inactive” each time. In addition, the Potency result in assay [7], in assay [8], in assay [9], in assay [10], in assay [11] and in assay [12] was “inactive” throughout. The Potency entry in assay [13] was “inactive”.

Regarding `CCN(CC)CCN1C(=O)CN=C(c2ccccc2F)c2cc(Cl)ccc21`, the Potency entry in assay [1], in assay [2], in [4], in [5], in assay [14] and in assay [6] was “inactive” throughout. The Potency result in [7], in assay [8], in assay [10], in assay [15], in assay [11] and in assay [12] was “inactive” each time. In assay [13], the Potency result is “inactive”.
